High-throughput results deposited in PubChem BioAssay by The Scripps Research Institute Molecular Screening Center.
An excerpt weighted towards active compounds, which were near 2.4% of everything screened.
CHO-K1 Ca PAM: nonselective calcium activators in parental CHO-K1 cells, primary screen, counter-screen for M1 PAM project, cell-based, Fluo-8 calcium fluorescence, full deck, 1536-well | activation, % at 3 µM | 360,000 compounds, 0.02% hits | ATP EC20; 0% at ATP EC20, 100% at ATP max;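 active means activation above the run cutoff, the mean activation of all test compounds plus 3 SD, cut at about 40% in these data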;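 further: peak over basal fluorescence ratio in a 140 s read after ATP addition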
M1 ag parental: counter-screen for M1 agonists: effect in parental CHO-K1 cells; Fluo-8 calcium fluorescence; scaled to maximal ATP response, vehicle zero; activation, % at 3 µM; 360,000 compounds, 0.48% hits; AID 602248, 2012; in the data active means activation above about 15%;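 further: untransfected CHO-K1 host cells lacking M1 receptor as counterscreen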
CHO-K1 Ca antag: counter-screen for M1 antagonists: effect in parental CHO-K1 cells; inhibition, % at 3 µM; ATP-induced calcium, Fluo-8 fluorescence; 360,000 compounds, 0.6% hits;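 active means inhibition above a per-plate cutoff, the plate's mean sample inhibition plus 3 SD, cut at about 24% in these data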;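 further: 0% = DMSO plus EC80 ATP and 100% = DMSO alone without ATP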
CHRM1 PAM: human M1 muscarinic receptor positive allosteric modulators, primary screen, CHO-K1 cells, Fluo-8 calcium fluorescence, 1536-well | 360,000 compounds, 0.088% hits | AID 588819, 2011 | activation, % at 3 µM | Muscarinic acetylcholine receptor M1 (Homo sapiens), P11229 | CHO-K1 hM1, ACh EC20; 0% = ACh EC20, 100% = maximal ACh; in the data active means activation above about 19%, passing the limit was not always enough
Target sequence (P11229 whole entry, looked up): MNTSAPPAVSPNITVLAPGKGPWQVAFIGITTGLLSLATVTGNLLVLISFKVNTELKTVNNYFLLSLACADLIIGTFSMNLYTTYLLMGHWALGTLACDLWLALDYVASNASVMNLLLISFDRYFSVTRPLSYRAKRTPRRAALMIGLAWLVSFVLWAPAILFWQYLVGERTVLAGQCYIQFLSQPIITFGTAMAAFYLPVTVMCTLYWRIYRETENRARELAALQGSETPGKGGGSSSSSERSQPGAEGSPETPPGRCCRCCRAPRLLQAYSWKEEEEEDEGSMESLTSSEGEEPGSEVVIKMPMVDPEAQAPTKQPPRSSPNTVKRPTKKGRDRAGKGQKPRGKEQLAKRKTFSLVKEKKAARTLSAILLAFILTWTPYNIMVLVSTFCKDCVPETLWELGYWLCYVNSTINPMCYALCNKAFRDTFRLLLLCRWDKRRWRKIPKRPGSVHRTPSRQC
CHRM1 antagonist: human M1 muscarinic receptor antagonists, primary screen, CHO-K1 cells, Fluo-8 calcium fluorescence, 1536-well | 360,000 compounds, 1.3% hits | CHO-K1 hM1, ACh EC80 antagonist | inhibition, % at 3 µM;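 active means percent inhibition above its own plate's cutoff, namely the mean of that plate's compound wells plus 3 SD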;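 further: peak over basal fluorescence ratio during 140 s after agonist addition; 0% = ACh EC80 plus DMSO and 100% = DMSO alone without agonist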
CHRM1 agonist: human M1 muscarinic receptor agonists, primary screen, Fluo-8 calcium fluorescence, CHO-K1 cells, HTS. Muscarinic acetylcholine receptor M1 (Homo sapiens), P11229. 360,000 compounds, 0.33% hits. activation, % at 3 µM. AID 588814, 2011. CHO-K1 hM1, agonist mode; 0% DMSO, 100% acetylcholine EC100;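 active means activation above the run's mean compound activation plus 3 SD, cut at about 16% in these data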;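 further: peak over basal fluorescence ratio within a 140 s kinetic read after compound addition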
The depositor's hits bear a star; . = not tested or not shown.

SMILES | CHO-K1 Ca PAM | M1 ag parental | CHO-K1 Ca antag | CHRM1 PAM | CHRM1 antagonist | CHRM1 agonist
O=C(NC(=S)Nc1ccc(CN2CCCCC2)cc1)c1cccc(OCc2ccccc2)c1 | 23.3 | 2.1 | -5.4 | -27.0 | 96.2* | -8.3
N=C1/C(=C\c2coc3ccc(O)cc3c2=O)C(=O)N=C2SC=CN12 | -11.7 | 33.0* | 14.7 | -12.0 | 20.6 | 25.3*
CN(CCOc1ccccc1)C(=O)c1ccc(N2CCCC2)c([N+](=O)[O-])c1 | -7.1 | 4.0 | -7.3 | 0.1 | 5.4 | -4.4
CCN(c1ccc(NC(=O)COC(=O)c2ccc(S(=O)(=O)N3CCCC3)cc2)cc1)C(C)C | 4.5 | 0.6 | -6.1 | -25.0 | 68.2* | -6.5
CSCCC(NC(=O)c1ccccc1Br)C(=O)NCC(c1ccco1)N1CCCCC1 (stereo not given) | -2.0 | 0.0 | 0.7 | 6.0 | -4.9 | -5.5
O=[N+]([O-])c1ccc(C[n+]2ccc(Cc3ccccc3)cc2)cc1 | 15.8 | 0.1 | -5.6 | -30.7 | 28.3* | -14.1
CC1(c2ccc3c(c2)OCCO3)NC(=O)N(CC(=O)Nc2ccccc2F)C1=O (stereo not given) | -18.9 | 0.8 | 29.7* | 8.9 | -6.3 | 11.8
CCN(CC)CCCNC(=O)CC1Oc2ccc(C)cc2NC1=O (stereo not given) | 1.6 | 0.3 | -2.2 | -14.4 | 8.0 | -13.9
CN(C)S(=O)(=O)N1CCC(Oc2cccc(C(=O)NC3CCCCC3)c2)CC1 | 7.4 | 13.0 | 0.7 | -2.7 | -1.1 | 2.2
O=C(Nc1ccc2c(c1)OCO2)Nc1ccc2c(c1)OCO2 | -3.5 | 1.2 | 7.7 | 8.9 | -7.4 | -4.5
OC(CN1CCCC(C(F)(F)F)C1)c1ccccc1 (stereo not given) | -8.0 | 0.3 | -18.5 | 34.0* | -31.7 | 2.0
CCOC(=O)CN(C(=O)CNC(=O)c1ccco1)C(C(=O)NC1CCCC1)c1ccccc1OCC (stereo not given) | 14.2 | 1.6 | -0.7 | 7.3 | -2.5 | -3.2
COc1ccc(-c2cc(C(F)(F)F)nc(SCCC(=O)NCc3ccccc3)n2)cc1 | -5.6 | -0.5 | 28.9* | 9.4 | -12.2 | -1.4
O=c1[nH]c(=S)[nH]c2c1[C@H](CCc1cccc(Cl)c1)O[C@H](C1CCCC1)C2 | 40.6* | 1.9 | -31.5 | . | . | .
Cc1ccc2nc(-c3ccccc3C)oc(=O)c2c1 | -3.1 | 0.1 | -4.0 | 12.4 | -17.8 | -1.8
COc1ccnc(Oc2ccccc2)c1C(N)=O | -12.6 | -0.4 | 26.7* | 6.0 | -5.2 | -2.3
COc1ccc(F)cc1-c1cc(NC(C)=O)c2ncc(-c3cc(OC)c(OC)c(OC)c3)n2c1 | 10.6 | 7.8 | 6.5 | -4.9 | 8.3 | 5.1
OC[C@@H]1CN(Cc2cccs2)C[C@H](n2cnc3c(N4CCCC4)ncnc32)O1 | -8.3 | 1.2 | 21.6 | 0.1 | -3.8 | 0.1
OCCC1CN(Cc2nc(-c3ccccc3)cs2)CCN1CCc1ccccc1 (stereo not given) | 13.6 | 16.0* | 2.3 | -19.4 | 14.3 | -10.5
O=S(=O)(c1ccc(Cl)cc1)N1CCC(O)(CN2CCN(Cc3ccccc3)CC2)CC1 | 6.3 | 4.3 | 2.8 | -30.2 | 11.1 | -12.6
Cc1c(N=CN2CCOCC2)c(=O)n(C)c(=O)n1C | 3.4 | 16.8* | 1.4 | 5.5 | -6.8 | 0.2
C=CCc1cc(Cl)ccc1OCCCNCCO | 4.3 | 2.0 | 2.7 | -2.0 | -1.8 | -11.6
CSc1ccccc1C(=O)C1CCCN(Cc2c(C)n(C)n(-c3ccccc3)c2=O)C1 (stereo not given) | -6.7 | 6.9 | 14.6 | -32.8 | 78.7* | -12.8
COc1cc(C(C)=O)ccc1OCC(=O)Nc1ccc(C)c(S(=O)(=O)N2CCCCCC2)c1 | -16.4 | 16.4* | 8.4 | -23.5 | 36.8* | 0.3
O=C(Nc1cccnc1Cl)C1=NN(c2ccccc2)C(=O)CC1 | 18.9 | 1.1 | -16.8 | 12.2 | -12.1 | -1.5
SMILES | CHO-K1 Ca PAM | M1 ag parental | CHO-K1 Ca antag | CHRM1 PAM | CHRM1 antagonist | CHRM1 agonist
COc1ccc(CN(C)C(=O)c2cc(-c3ccc(OC)c(OC)c3)nc3ccccc23)c(OC)c1 | 3.5 | 4.7 | 6.5 | -8.1 | 29.4* | -2.1
Cn1c(=O)c(C#N)c(-c2ccc(F)cc2)c2cc(C(=O)c3cc(Cl)cc(Cl)c3O)cnc21 | -11.1 | 14.2 | 12.1 | -11.8 | 31.4* | 3.5
COc1ccc(C(=O)COc2ccccc2C(=O)Nc2ccccc2)cc1 | 16.4 | 2.5 | -9.9 | 4.1 | -2.8 | -4.0
CC(O)c1c(-c2ccccc2)nn(C)c1Cl (stereo not given) | -13.1 | -0.5 | 27.9* | 1.5 | -0.3 | -6.8
CC(C)Sc1nc(-c2cccs2)nc2cc(Cl)ccc12 | 12.9 | 9.5 | 0.2 | . | . | .
O=C(c1ccc(=O)oc1)N1CCN(C(c2ccccc2)c2ccccc2)CC1 | 12.6 | 0.6 | -13.1 | -32.8 | 77.1* | -12.5
Cn1ncc(Cl)c(Oc2ccc(Cl)cc2)c1=O | 17.3 | -0.2 | -3.5 | -4.4 | 2.9 | -10.4
O=C1N[C@@H](c2ccccc2)COC(=O)[C@@H](Cc2ccc(F)cc2)C/C=C\C[C@@H]1CC(=O)N(CCO)Cc1ccccc1 | -9.5 | 17.2* | 8.2 | -19.2 | 32.4 | 4.4
CNc1nc(Oc2ccccc2C(=O)OC)nc(SC)n1 | -7.9 | -0.7 | 29.9* | -5.5 | 13.0 | -5.3
CCCCNC(=O)C1c2ccccc2OCC(=O)N1CCc1c[nH]c2ccccc12 (stereo not given) | 20.3 | 1.1 | -11.0 | . | . | .
CCOc1cccc(NC(=O)C2CC(=O)NC(=Nc3ccccc3)S2)c1 (stereo not given) | -3.7 | 1.4 | -1.6 | -6.8 | 0.5 | -1.8
COc1cccc(-c2ccc(NC(=O)C3CCCN(Cc4cccc(C)n4)C3)cc2)c1 (stereo not given) | 8.6 | 2.9 | -2.4 | -28.5 | 53.0* | -4.5
Cn1c(=O)c2c(ncn2CC(=O)Nc2ccc(N3CCOCC3)cc2)n(C)c1=O | -27.6 | -0.2 | 25.0* | 2.0 | 1.3 | -0.2
COc1cccc(-c2nc(-c3ccc4c(c3)-c3ccccc3S4(=O)=O)c(-c3ccccc3)[nH]2)c1OC | -8.7 | -0.7 | 27.3* | 1.8 | 5.3 | 1.6
CCC1CCCCN1C(=O)CCC(=O)Nc1nnc(C(F)(F)F)s1 (stereo not given) | -16.8 | 0.5 | 9.8 | 15.6 | -0.7 | 1.6
CCN(CC)CCNC(=O)c1ccc(NC(=O)c2cccc(S(=O)(=O)Nc3ccc(C)cc3)c2)cc1 | 17.4 | 1.7 | -9.8 | -30.5 | 97.7* | -12.0
O=C(Nc1ccccc1N1CCN(C(=O)c2ccccc2)CC1)c1cc(Br)ccc1Cl | -8.1 | 0.1 | 25.9* | 0.4 | 14.4 | -1.5
O=C(NCc1ccc2c(c1)OCO2)c1ccc(CN2CCc3ccccc3C2)cc1 | 15.7 | 0.6 | -15.2 | -20.1 | 32.2* | -5.5
